Among the data in PubChem BioAssay (Tox21) are outcome, Potency and activity change, positive = activation values, retold here.

Unmarked numbers belong to inactive results. Inconclusive results are not listed. Calls of active or inactive are those of the source. Unless noted, calls come from the whole dose curve; as a rule, active = well fitted curve in the direction sought with a large enough effect in the repeat runs; inconclusive = weak or mixed curves; inactive = no such curve, though single readings can be large; an effect the other way counts as inactive or inconclusive.

Assay [1] in a line: qHTS assay to identify small molecule antagonists of the retinoid acid receptor (RAR) signaling pathway - cell viability counter screen (AID 1159551). Note: nearly all actives have a fitted effect of over 35% in size. Summed up: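 In this counter screen, the RARE-luciferase line C3RL4 was exposed for 6 h at 37 C and 5% CO2 to compounds with retinol at 1 uM final. Cellular ATP, read by luminescence, served as the viability measure.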
Background: In qHTS, concentration-response curves come from the screen itself.

A short description of assay [2]: qHTS assay to identify small molecule antagonists of the retinoic acid receptor (RAR) signaling pathway (AID 1159552; note: nearly all actives have a fitted effect of over 50% in size). The essentials:
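Quantitative HTS in C3RL4 RARE-luciferase reporter cells. Compounds were added with 1 uM (final) retinol; luminescence was read after 6 hr.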

Assay [3] can be described thus: qHTS assay to identify small molecule agonists of the retinoic acid receptor (RAR) signaling pathway (AID 1159553). The essentials: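 In this cell-based screen, 1,000 C3RL4 cells per well were cultured overnight, dosed with test chemicals in DMSO for 6 hr, and assessed for RARE luciferase luminescence.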
Assay [4] can be described thus: qHTS assay to identify small molecule antagonists of the estrogen related receptor (ERR) signaling pathway from Tox21 library - cell viability counter screen (AID 1224834). Note: nearly all actives have a fitted effect of over 30% in size. The essentials: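 Counter screen run in ERR cells (2,000 cells/well): cells pre-incubated 6 h, then treated with compounds for 17.5 h at 37 C. Fluorescence was read 30 min after CellTiter-Fluor addition.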

The target in assay [5] is Luciferin 4-monooxygenase (Photinus pyralis) (UniProt P08659). Put plainly: qHTS assay to identify small molecule inhibitors of firefly luciferase (AID 1224835). Note: nearly all actives have a fitted effect of over 25% in size. The essentials: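 Biochemical qHTS: compounds run as interplate titrations against purified firefly enzyme, with D-luciferin and ATP each at its KM concentration. Light output recorded by CCD imaging.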
Assay [6] can be described thus: qHTS assay to identify small molecule agonists of the constitutive androstane receptor (CAR) signaling pathway - cell viability counter screen (AID 1224836). Note: nearly all actives have a fitted effect of over 45% in size. Summed up: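 Counter screen multiplexed with the CAR reporter readout: HepG2 cells co-transfected with hCAR and the CYP2B6-2.2kb construct receive a 15-concentration compound series and 0.75 uM PK11195 (final), then CellTiter-Fluor fluorescence is read after 23 h.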

Assay [7] can be described thus: qHTS assay to identify small molecule antagonists of the constitutive androstane receptor (CAR) signaling pathway - cell viability counter screen (AID 1224837). Note: nearly all actives have a fitted effect of over 45% in size. The essentials: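 CITCO at 50 nM final was added alongside compounds (15 concentrations) to double-stable hCAR/CYP2B6-2.2kb HepG2 cells. Following 23 hr at 37 C, cell viability was quantified by CellTiter-Fluor fluorescence intensity.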

Assay [8] in a line: qHTS assay to identify small molecule antagonists of the estrogen related receptor signaling pathway with the pleiotropic PPARgamma coactivator (PGC) from Tox21 10K library - cell viability counter screen (AID 1224840; active = well fitted cell-killing curve with a large enough effect in the repeat runs, not every such curve was filed as active; note: nearly all actives have a fitted effect of over 40% in size). The essentials:
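Readout: fluorescence intensity from CellTiter-Fluor after 30 min at 37 C/5% CO2. Preceded by 17.5 h treatment of PGC/ERR cells with DMSO-dissolved compounds, added 6 h post-seeding.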

The nature of assay [9]: qHTS assay to identify small molecule antagonists of the estrogen related receptor signaling pathway with the pleiotropic PPARgamma coactivator (PGC) from Tox21 10K library (AID 1224841; call rule not given here; note: actives are mostly falling curves and most rising ones were filed inactive; nearly all actives have a fitted effect of over 50% in size). The essentials: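 One-Glo luminescence, measured after half an hour at room temperature, quantified reporter output of PGC/ERR cells. These had been plated at 2,000 per well, incubated 6 h, dosed with compounds in DMSO, then kept 18 h at 37 C.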

The nature of assay [10]: qHTS assay to identify small molecule agonists of the estrogen related receptor signaling pathway with the pleiotropic PPARgamma coactivator (PGC) from Tox21 10K library (AID 1224842). Note: nearly all actives have a fitted effect of over 15% in size. Note: potency is the fitted concentration of half-maximal effect. The essentials: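 PGC/ERR reporter cell line, 2,000 cells per well, incubated 6 h at 37 C before 23 nL compound in DMSO was added. After 18 h at 37 C, One-Glo luminescence read following 30 min at room temperature.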

The target in assay [11] is Thyrotropin receptor (Homo sapiens) (UniProt P16473). Put plainly: qHTS assay to identify small molecule agonists of the thyroid stimulating hormone receptor (TSHR) signaling pathway (AID 1224843; calls by dose curve; note: nearly all actives have a fitted effect of over 45% in size). Summed up:
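Agonist-mode screen: TSHR HEK293 cells received test chemicals for half an hour at room temperature, then HTRF cAMP detection reagents for one hour prior to fluorescence measurement. Each chemical ran as a 15-concentration series, triplicated.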

Assay [12] in a line: qHTS assay to identify small molecule agonists of H2AX (AID 1224845; active = well fitted activation curve with a large enough effect in the signal ratio in the repeat runs, not every such curve was filed as active; the % refers to the signal ratio). Summed up:
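Wild-type CHO-K1 cells, plated overnight, exposed 3hr at 37C to 15 concentrations (0.76% DMSO final). Lysed, then HTRF anti-pH2AX (S139) cryptate and anti-H2AX-d2 antibodies, 24 hr room temperature; 665/620 nm emission read.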

The nature of assay [13]: qHTS assay to identify small molecule agonists of the hypoxia (HIF-1) signaling pathway (AID 1224846; active = well fitted activation curve with a large enough effect in the signal ratio in the repeat runs, not every such curve was filed as active; the % refers to the signal ratio). Summed up:
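ME-180 HRE-bla reporter cells; compounds in DMSO, 17 h at 37C; read-out beta-lactamase via CCF4-AM FRET.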

Assay [14] is described as follows: qHTS assay to identify small molecule agonists of H2AX - cell viability counter screen (AID 1224847; calls by dose curve; note: top concentration of the series differs between compounds; nearly all actives have a fitted effect of over 30% in size). The essentials: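 We seed wild-type CHO-K1 cells overnight, treat them for 3 hr at 37C with compounds in 15-concentration series, and quantify remaining viability by CellTiter-Glo luminescence.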
The nature of assay [15]: qHTS assay to identify small molecule antagonists of the estrogen related receptor (ERR) signaling pathway from Tox21 library (AID 1224848). Note: nearly all actives have a fitted effect of over 50% in size. The essentials: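 Quantitative high-throughput format: ERR reporter cells (2,000/well) pre-incubated 6 h, treated 18 h at 37 C with compounds in DMSO alongside positive and negative controls, then read by ONE-Glo luminescence.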
Assay [16] can be described thus: qHTS assay to identify small molecule agonists of the estrogen related receptor (ERR) signaling pathway from Tox21 library (AID 1224849; calls by dose curve; note: nearly all actives have a fitted effect of over 15% in size). To be noted: ERR reporter cell line, ONE-Glo luciferase, 18 h; at 92.4 µM (top of the series) unless noted. Summed up: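 Luciferase activity in ERR pathway reporter cells served as the agonist readout; exposure lasted 18 h at 37 C, with ONE-Glo detection after 30 min at room temperature.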

Assay [17] in a line: qHTS RealTime-Glo MT Cell Viability Assay in HepG2 cells - 24 hour (AID 1224867). Note: nearly all actives have a fitted effect of over 50% in size. Summed up: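 Viability was tracked continuously by NanoLuc luminescence from prosubstrate reduced by living HepG2 cells, at successive time points over 40 h of compound exposure. Cells with reagent were preincubated 5 h at 37 °C before compound addition.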
Assay [18] in a line: qHTS assay to identify small molecule agonists of the hypoxia (HIF-1) signaling pathway - cell viability counter screen (AID 1224844; calls by dose curve; note: nearly all actives have a fitted effect of over 50% in size). The essentials:
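In this counter screen, HRE-bla ME-180 cell viability after 17 hrs of compound exposure at 37C was read by CellTiter-Glo luminescence, multiplexed with the beta-lactamase reporter measurement.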
% is set by controls: 0 for no effect and ±100 for the full control effect.

Chain of Luciferin 4-monooxygenase (Photinus pyralis) (P08659 whole entry, looked up): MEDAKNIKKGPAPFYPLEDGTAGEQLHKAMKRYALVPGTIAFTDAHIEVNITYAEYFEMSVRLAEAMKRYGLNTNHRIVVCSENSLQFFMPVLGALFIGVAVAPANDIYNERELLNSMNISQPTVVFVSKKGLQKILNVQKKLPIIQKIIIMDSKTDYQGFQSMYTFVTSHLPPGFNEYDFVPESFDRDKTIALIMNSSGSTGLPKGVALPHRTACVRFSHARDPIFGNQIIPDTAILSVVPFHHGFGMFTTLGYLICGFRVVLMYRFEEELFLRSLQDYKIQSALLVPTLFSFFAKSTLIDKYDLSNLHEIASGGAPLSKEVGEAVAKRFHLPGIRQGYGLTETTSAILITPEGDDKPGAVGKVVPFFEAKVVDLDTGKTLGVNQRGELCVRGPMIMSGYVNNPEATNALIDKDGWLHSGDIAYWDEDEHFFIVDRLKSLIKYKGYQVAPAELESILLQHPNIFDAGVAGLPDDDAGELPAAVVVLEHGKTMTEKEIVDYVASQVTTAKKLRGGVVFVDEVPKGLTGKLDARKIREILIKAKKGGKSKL
Chain of Thyrotropin receptor (Homo sapiens) (P16473 whole entry, looked up): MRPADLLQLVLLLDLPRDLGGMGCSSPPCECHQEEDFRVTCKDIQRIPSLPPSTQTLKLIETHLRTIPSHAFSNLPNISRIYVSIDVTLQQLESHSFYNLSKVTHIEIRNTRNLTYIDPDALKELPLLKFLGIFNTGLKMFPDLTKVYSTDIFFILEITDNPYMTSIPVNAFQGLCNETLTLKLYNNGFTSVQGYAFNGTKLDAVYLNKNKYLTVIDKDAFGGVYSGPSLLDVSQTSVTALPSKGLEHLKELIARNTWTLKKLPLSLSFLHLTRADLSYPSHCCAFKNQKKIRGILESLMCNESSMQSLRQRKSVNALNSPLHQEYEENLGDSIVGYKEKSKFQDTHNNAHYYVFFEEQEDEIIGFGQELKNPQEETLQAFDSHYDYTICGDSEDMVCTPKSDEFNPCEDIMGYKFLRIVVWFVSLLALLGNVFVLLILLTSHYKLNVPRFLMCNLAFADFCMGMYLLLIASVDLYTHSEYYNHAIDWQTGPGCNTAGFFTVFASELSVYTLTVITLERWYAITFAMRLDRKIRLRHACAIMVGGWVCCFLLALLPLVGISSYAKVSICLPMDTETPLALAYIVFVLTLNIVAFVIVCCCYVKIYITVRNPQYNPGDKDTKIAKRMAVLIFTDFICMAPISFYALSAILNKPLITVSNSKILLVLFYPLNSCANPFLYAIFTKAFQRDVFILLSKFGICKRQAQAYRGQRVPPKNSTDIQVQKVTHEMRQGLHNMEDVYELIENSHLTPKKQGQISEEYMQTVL

For `COC(=O)/C=C(\C)CCC=C(C)C`, the call in [1], in assay [2], in assay [4], in assay [6], in assay [7] and in assay [8] was inactive. Besides, the result in [12], in assay [13], in assay [14], in assay [15] and in assay [17] was inactive. Moreover, the Potency result in assay [3], in assay [5], in [9], in assay [10] and in assay [11] was “inactive” throughout. In assay [16], the activity change, positive = activation is 1.22%.

As for `Cc1cccc(N)n1`, the outcome in assay [1], in assay [2], in [4], in assay [6], in assay [7] and in assay [8] was inactive. Besides, the outcome in assay [18], in assay [12], in assay [13] and in [17] was inactive. Further, the Potency entry in assay [3], in [5] and in [11] was “inactive” each time.

`CC(C)c1cc(C(C)C)cc(C(C)C)c1`: the call in [1], in assay [2], in assay [4], in assay [6], in [7] and in assay [8] was inactive. The outcome in [18], in assay [12], in [14], in assay [15] and in assay [17] was inactive. Moreover, the Potency entry in assay [3], in [5], in [9] and in [10] was “inactive” each time. For the same compound, the activity change, positive = activation in [16] is 7.19%.

As to `C[C@]12C=CC(=O)C=C1[C@@H](F)C[C@@H]1[C@@H]2[C@@H](O)C[C@@]2(C)[C@H]1CC[C@]2(O)C(=O)CO`, the compound was called inactive in assay [1], in assay [2], in [4], in assay [6], in [7] and in [8]. Moreover, the call in assay [18], in assay [12], in [13], in [14], in assay [15] and in [17] was inactive. The Potency result in [3], in assay [5], in assay [9] and in assay [11] was “inactive” throughout. Further, in [10], the Potency is 6.68 µM (active). In addition, in assay [16], the activity change, positive = activation is -4.03% [at 42.5 µM].

`CC(CC(=O)Cl)CC(C)(C)C` (stereo not drawn): the compound was classed as inactive in assay [1], in [2], in assay [4], in assay [6], in assay [7] and in [8]. For the same compound, the outcome in assay [18], in assay [12], in assay [14], in assay [15] and in [17] was inactive. In addition, the Potency entry in [3], in assay [5] and in assay [9] was “inactive” throughout. Also, in [16], the activity change, positive = activation is 5.62%.

As for `CC(C)(C)C(=O)CC(=O)C(C)(C)C`, the result in assay [1], in assay [2], in assay [4], in assay [6], in [7] and in assay [8] was inactive. The call in assay [18], in assay [12], in assay [15] and in assay [17] was inactive. In addition, the Potency result in [3], in assay [5], in assay [10] and in assay [11] was “inactive” throughout. The activity change, positive = activation in assay [16] was 3.23%.

For `C=C(C)C(=O)OCCCC`, the outcome in assay [1], in assay [2], in assay [4], in assay [6], in assay [7] and in assay [8] was inactive. The outcome in assay [18], in assay [12], in assay [13], in [14] and in assay [17] was inactive. Besides, the Potency result in assay [3], in assay [5] and in [11] was “inactive” throughout.
